Test results taken from paper PMC11006913.

Experiments:
Experiment in all cases: PBM; 200 nM protein, PBS
Settings in all cases: dsDNA, one strand shown
[1] = target: MSX2 (Homo sapiens, UniProt P35548 130-214, R199I)
[2] = target: MSX2 (Homo sapiens, UniProt P35548 130-214)
[3] = target: MSX2 (Homo sapiens, UniProt P35548 130-214, F161Y)
[4] = target: PITX2 (Homo sapiens, UniProt Q99697 72-157)
[5] = target: PROP1 (Homo sapiens, UniProt O75360 56-141)
[6] = target: PROP1 (Homo sapiens, UniProt O75360 56-141, R99H)
Sequence of PROP1 (Homo sapiens, UniProt O75360 56-141, R99H) (O75360 56-141 R99H): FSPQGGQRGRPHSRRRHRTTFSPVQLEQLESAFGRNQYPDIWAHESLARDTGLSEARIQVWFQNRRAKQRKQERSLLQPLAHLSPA

[7] = target: VAX1 (Homo sapiens, UniProt Q5SQQ9 86-172)
Sequence of VAX1 (Homo sapiens, UniProt Q5SQQ9 86-172) (Q5SQQ9 86-172): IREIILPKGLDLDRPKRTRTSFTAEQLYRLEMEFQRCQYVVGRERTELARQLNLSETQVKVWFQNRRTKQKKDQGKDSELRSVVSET

[8] = target: PROP1 (Homo sapiens, UniProt O75360 56-141, F88S)
Sequence of PROP1 (Homo sapiens, UniProt O75360 56-141, F88S) (O75360 56-141 F88S): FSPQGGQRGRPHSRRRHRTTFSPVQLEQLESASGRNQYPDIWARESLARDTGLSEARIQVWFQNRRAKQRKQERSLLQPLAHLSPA

[9] = target: VAX1 (Homo sapiens, UniProt Q5SQQ9 86-172, T142I)
Sequence of VAX1 (Homo sapiens, UniProt Q5SQQ9 86-172, T142I) (Q5SQQ9 86-172 T142I): as the sequence (Q5SQQ9 86-172) above, with T57I counted along it

[10] = target: VAX1 (Homo sapiens, UniProt Q5SQQ9 86-172, K157R)
Sequence of VAX1 (Homo sapiens, UniProt Q5SQQ9 86-172, K157R) (Q5SQQ9 86-172 K157R): as the sequence (Q5SQQ9 86-172) above, with K72R counted along it

[11] = target: ALX1 (Homo sapiens, UniProt Q15699 118-204, L144V)
Sequence of ALX1 (Homo sapiens, UniProt Q15699 118-204, L144V) (Q15699 118-204 L144V): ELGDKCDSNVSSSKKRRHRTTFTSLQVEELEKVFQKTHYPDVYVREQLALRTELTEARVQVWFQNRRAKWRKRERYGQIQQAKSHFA

[12] = target: ALX1 (Homo sapiens, UniProt Q15699 118-204, L144R)
Sequence of ALX1 (Homo sapiens, UniProt Q15699 118-204, L144R) (Q15699 118-204 L144R): as the sequence (Q15699 118-204 L144V) above, with V27R counted along it

[13] = target: ALX1 (Homo sapiens, UniProt Q15699 118-204)
Sequence of ALX1 (Homo sapiens, UniProt Q15699 118-204) (Q15699 118-204): as the sequence (Q15699 118-204 L144V) above, with V27L counted along it

Sequence of MSX2 (Homo sapiens, UniProt P35548 130-214, R199I) (P35548 130-214 R199I): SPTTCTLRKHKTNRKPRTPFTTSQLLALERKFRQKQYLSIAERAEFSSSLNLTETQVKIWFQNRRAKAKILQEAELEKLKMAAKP
Sequence of MSX2 (Homo sapiens, UniProt P35548 130-214, F161Y) (P35548 130-214 F161Y): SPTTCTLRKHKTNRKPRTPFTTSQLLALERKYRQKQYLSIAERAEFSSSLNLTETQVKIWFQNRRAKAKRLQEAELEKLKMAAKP
Sequence of MSX2 (Homo sapiens, UniProt P35548 130-214) (P35548 130-214): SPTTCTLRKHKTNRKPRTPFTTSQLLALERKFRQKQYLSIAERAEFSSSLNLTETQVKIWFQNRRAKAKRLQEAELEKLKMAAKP
Sequence of PROP1 (Homo sapiens, UniProt O75360 56-141) (O75360 56-141): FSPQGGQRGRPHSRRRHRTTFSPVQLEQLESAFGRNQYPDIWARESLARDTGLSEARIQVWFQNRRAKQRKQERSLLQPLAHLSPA

AGCCCACC
binding signal [1]: 9.45 upbm affinity estimate (log intensity, higher = more binding, comparable within an allelic series) | binding signal [2]: 9.52 upbm affinity estimate (log intensity, higher = more binding, comparable within an allelic series) | binding signal [3]: 9.47 upbm affinity estimate (log intensity, higher = more binding, comparable within an allelic series)

GACCTCCC
binding signal [1]: 9.42 upbm affinity estimate (log intensity, higher = more binding, comparable within an allelic series) | binding signal [4]: 8.09 upbm affinity estimate (log intensity, higher = more binding, comparable within an allelic series) | binding signal [2]: 9.46 upbm affinity estimate (log intensity, higher = more binding, comparable within an allelic series) | binding signal [3]: 9.44 upbm affinity estimate (log intensity, higher = more binding, comparable within an allelic series)

CCCTAGCG
binding signal [1]: 9.48 upbm affinity estimate (log intensity, higher = more binding, comparable within an allelic series) | binding signal [2]: 9.29 upbm affinity estimate (log intensity, higher = more binding, comparable within an allelic series) | binding signal [5]: 6.52 upbm affinity estimate (log intensity, higher = more binding, comparable within an allelic series) | binding signal [6]: 6.7 upbm affinity estimate (log intensity, higher = more binding, comparable within an allelic series) | binding signal [7]: 6.79 upbm affinity estimate (log intensity, higher = more binding, comparable within an allelic series) | binding signal [8]: 6.73 upbm affinity estimate (log intensity, higher = more binding, comparable within an allelic series) | binding signal [3]: 9.37 upbm affinity estimate (log intensity, higher = more binding, comparable within an allelic series) | binding signal [9]: 7.2 upbm affinity estimate (log intensity, higher = more binding, comparable within an allelic series) | binding signal [10]: 6.92 upbm affinity estimate (log intensity, higher = more binding, comparable within an allelic series)

CTAATCAA
binding signal [1]: 11 upbm affinity estimate (log intensity, higher = more binding, comparable within an allelic series)

ATAATCAC
binding signal [1]: 11.1 upbm affinity estimate (log intensity, higher = more binding, comparable within an allelic series)

GAACACCC
binding signal [1]: 9.57 upbm affinity estimate (log intensity, higher = more binding, comparable within an allelic series) | binding signal [2]: 9.63 upbm affinity estimate (log intensity, higher = more binding, comparable within an allelic series) | binding signal [3]: 9.59 upbm affinity estimate (log intensity, higher = more binding, comparable within an allelic series)

CATACTAA
binding signal [1]: 10.4 upbm affinity estimate (log intensity, higher = more binding, comparable within an allelic series) | binding signal [2]: 10.7 upbm affinity estimate (log intensity, higher = more binding, comparable within an allelic series) | binding signal [3]: 10.6 upbm affinity estimate (log intensity, higher = more binding, comparable within an allelic series)

GATGTTTA
binding signal [1]: 10.5 upbm affinity estimate (log intensity, higher = more binding, comparable within an allelic series) | binding signal [2]: 10.9 upbm affinity estimate (log intensity, higher = more binding, comparable within an allelic series) | binding signal [3]: 10.8 upbm affinity estimate (log intensity, higher = more binding, comparable within an allelic series)

CAATCAAA
binding signal [1]: 10.9 upbm affinity estimate (log intensity, higher = more binding, comparable within an allelic series)

GAGGTGGC
binding signal [1]: 9.4 upbm affinity estimate (log intensity, higher = more binding, comparable within an allelic series) | binding signal [11]: 6.34 upbm affinity estimate (log intensity, higher = more binding, comparable within an allelic series) | binding signal [12]: 6.43 upbm affinity estimate (log intensity, higher = more binding, comparable within an allelic series) | binding signal [2]: 9.42 upbm affinity estimate (log intensity, higher = more binding, comparable within an allelic series) | binding signal [3]: 9.41 upbm affinity estimate (log intensity, higher = more binding, comparable within an allelic series) | binding signal [13]: 6.4 upbm affinity estimate (log intensity, higher = more binding, comparable within an allelic series)

CGCTCAGC
binding signal [1]: 9.48 upbm affinity estimate (log intensity, higher = more binding, comparable within an allelic series) | binding signal [2]: 9.57 upbm affinity estimate (log intensity, higher = more binding, comparable within an allelic series) | binding signal [3]: 9.59 upbm affinity estimate (log intensity, higher = more binding, comparable within an allelic series)

GAGCCGAC
binding signal [1]: 9.44 upbm affinity estimate (log intensity, higher = more binding, comparable within an allelic series) | binding signal [2]: 9.46 upbm affinity estimate (log intensity, higher = more binding, comparable within an allelic series) | binding signal [7]: 7.12 upbm affinity estimate (log intensity, higher = more binding, comparable within an allelic series) | binding signal [3]: 9.31 upbm affinity estimate (log intensity, higher = more binding, comparable within an allelic series) | binding signal [9]: 7.21 upbm affinity estimate (log intensity, higher = more binding, comparable within an allelic series) | binding signal [10]: 7.3 upbm affinity estimate (log intensity, higher = more binding, comparable within an allelic series)

CCTGACTC
binding signal [1]: 9.6 upbm affinity estimate (log intensity, higher = more binding, comparable within an allelic series) | binding signal [2]: 9.49 upbm affinity estimate (log intensity, higher = more binding, comparable within an allelic series) | binding signal [3]: 9.54 upbm affinity estimate (log intensity, higher = more binding, comparable within an allelic series)

GATAATCA
binding signal [1]: 10.9 upbm affinity estimate (log intensity, higher = more binding, comparable within an allelic series)

ATTAAGAA
binding signal [1]: 11.3 upbm affinity estimate (log intensity, higher = more binding, comparable within an allelic series) | binding signal [2]: 12 upbm affinity estimate (log intensity, higher = more binding, comparable within an allelic series) | binding signal [3]: 11.7 upbm affinity estimate (log intensity, higher = more binding, comparable within an allelic series)
